Assay results: PubChem BioAssay (NCATS)
Values joined by “and” are separate entries in the source; they are usually repeats but may differ in a detail not shown here. Equal values may be shown once. Results filed as inconclusive are left out. Active and inactive are the calls of the source. Unless noted, calls come from the whole dose curve; as a rule, active = well fitted curve in the direction sought with a large enough effect; inconclusive = small, poorly fitted or top-dose-only effect, or another doubt; inactive = no such curve, though single readings can be large; an effect the other way counts as inactive or inconclusive.

Legend:
[1] = Cell Viability - HepG2 (AID 433; calls by dose curve;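 note: potency is the fitted concentration of half-maximal effect; potency for ATP loss meaning cytotoxicity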); conditions: qHTS
Method in brief: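 Cytotoxicity read as ATP loss (CellTiter-Glo luminescence) after 40 hr compound exposure of HepG2, 1500 cells/well, 37 °C. AC50 by Hill equation; 0% set by DMSO, 100% inhibition by 100 uM tamoxifen.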

[2] = biological target: Mitogen-activated protein kinase 10 (Mus musculus) (UniProt Q61831); assay: JNK3 AlphaScreen Assay (AID 530; active = well fitted curve in either direction with a large enough effect, not every such curve was filed as active;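 note: kinase came from lysate of stimulated human HepG2 cells; signal reports phosphorylation of biotinylated GST-cJun 1-79 at Ser73 with 10 µM ATP; % is set by controls: 0 for no effect and ±100 for the full control effect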); conditions: JNK3 lysate, c-Jun phosphorylation; series mostly up to 57.1 µM
Method in brief: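 Biotinylated GST-cJun(1-79) served as substrate for JNK3 in HepG2 lysates stimulated with IL-1beta and TNF-alpha. ATP was 10 uM final, pH 7.6. Ser73 phosphorylation was quantified by AlphaScreen (680 nm excitation).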

[3] = Cell Viability - Mesenchymal (AID 546); conditions: mesenchymal cells viability, qHTS; series mostly up to 91.7 µM;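 note: cells exposed to compound for 40 hours before reading; 0% = DMSO only and -100% = 100 µM tamoxifen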
Method in brief: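 In this qHTS cytotoxicity format, glomerulus-derived human mesenchymal kidney cells received compound for 40 hr, then luciferase-based ATP quantitation. Concentration-response data were fitted with the Hill equation.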

[4] = Cellular Toxicity (caspase-3) HUV-EC-C (AID 656); conditions: HUV-EC-C cells, caspase-3 activation (apoptosis), vehicle = 0, 100 µM tamoxifen = 100%; series mostly up to 92.2 µM;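 note: 0% = DMSO basal and 100% = 100 µM tamoxifen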
Method in brief: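 Luminescent Caspase-Glo 3/7 readout after 16 h, 37 °C compound exposure of HUV-EC-C endothelial cells, 1000 per well, complete medium. AC50 derived by Hill fitting, with DMSO as baseline and 100 uM tamoxifen as full activation.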

[5] = Cellular Toxicity (caspase-3) SK-N-SH (AID 661); conditions: SK-N-SH caspase-3 activation, qHTS; series mostly up to 91.7 µM;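 note: cells exposed to compound for 16 hours; 0% = DMSO basal and 100% = 10 µM staurosporine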
Method in brief: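 Luminescent Caspase-Glo 3/7 read-out after 16 hr compound exposure of SK-N-SH neuroblastoma cells at 37 °C. Signal increase normalized to DMSO (basal) and 10 uM staurosporine (100%); AC50 from Hill equation fits of qHTS concentration-response data.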

[6] = Cellular Toxicity (caspase-3) H-4-II-E (AID 663); conditions: H-4-II-E rat hepatoma; Potency: caspase-3 activation; series mostly up to 92.2 µM;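 note: cells exposed to compound for 16 hr before readout; 0% = DMSO basal and 100% = 100 µM tamoxifen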
Method in brief: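 Caspase 3/7 activation measured in H-4-II-E cells in complete culture medium after 16 hr treatment at 37 °C, using luciferase-coupled substrate readout; AC50 values come from Hill-equation fits of normalized concentration-response data.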

[7] = MultiTox-Fluor Cytotoxicity Assay - LYMP1-002 - Dead Cells (AID 960); conditions: LYMP1-002 lymphoblastoid cells, dead-cell protease fluorescence; series mostly up to 46.1 µM;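 note: 0% = DMSO and 100% = tetraoctylammonium bromide; nearly all actives have a fitted effect of over 60% in size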
Method in brief: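 Readout: fluorescence at 485/520 from cell-impermeant bis-AAF-R110 cleaved by proteases leaking from damaged cells. LYMP1-002 lymphoblastoid line, 16 hr compound treatment at 37 C, concentration-response in qHTS format; Hill-equation AC50 values.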

[8] = MultiTox-Fluor Cytotoxicity Assay - LYMP1-003 - Live Cells (AID 962); conditions: LYMP1-003 lymphoblastoid cells, MultiTox-Fluor live-cell protease fluorescence; series mostly up to 92.2 µM;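 note: cells exposed to compound for 16 hours at 37 °C; 0% = DMSO only and full loss = 92 µM tetraoctylammonium bromide; cytotoxic hits lower the live-cell protease signal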
Method in brief: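 Readout: live-cell fluorescence (Ex/Em=405/510) from GF-AFC cleavage after 60 min MultiTox-Fluor reagent at room temperature. Lymphoblastoid LYMP1-003 cells, 16 hr compound treatment, 37 C. Concentration-response fitted to standard Hill equation for AC50.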

[9] = Cell Viability - LYMP2-005 (AID 967); conditions: LYMP2-005 lymphoblastoid cell viability; series mostly up to 92.2 µM;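 note: plate controls were DMSO only for no effect and 92 µM tetraoctylammonium bromide control for full effect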
Method in brief: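 LYMP2-005 human lymphoblastoid cells (2500/well) were treated with compounds for 24 h at 37 C. Intracellular ATP was then measured by CellTiter-Glo luminescence after 30 min at room temperature. AC50 values came from Hill-equation fits of qHTS concentration-response data.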

[10] = Cell Viability - LYMP2-023 (AID 975); conditions: LYMP2-023 lymphoblastoid cell viability; series mostly up to 92.2 µM;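 note: cellular ATP measured by luciferase luminescence as viability proxy; plate controls were DMSO only for no effect and 92 µM tetraoctylammonium bromide control for full effect; nearly all actives have a fitted effect of over 55% in size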
Method in brief: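 CellTiter-Glo luminescence after 30 min at room temperature; decrease in intracellular ATP reflects toxicity. Cells: human lymphoblastoid line, 2500/well, 24 hr compound exposure at 37 C. AC50 fitted to standard Hill equation from concentration-response.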

[11] = Cell Viability - LYMP2-007 (AID 979); conditions: LYMP2-007 lymphoblastoid cell viability; series mostly up to 92.2 µM;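 note: cells exposed to compound for 24 h before reading; 0% = DMSO only and the negative end = 92 µM tetraoctylammonium bromide; nearly all actives have a fitted effect of over 60% in size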
Method in brief: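 qHTS cytotoxicity: 2500 cells/well, 5 hr 37 C settle, compound 24 hr 37 C, CellTiter-Glo 30 min RT, luminescence. Decrease in ATP = toxicity. AC50 by standard Hill equation; tetraoctylammonium bromide positive control.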

[12] = biological target: Vitamin D3 receptor (Homo sapiens) (UniProt P11473); assay: qHTS assay for small molecule antagonists of vitamin D receptor signaling (AID 588541; calls by dose curve;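 note: receptor activated by calcitriol during compound treatment; % is set by controls: 0 for no effect and ±100 for the full control effect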); conditions: HEK293T VDR-UAS-bla, beta-lactamase ratio, antagonist mode; series mostly up to 76.7 µM
Sequence of Vitamin D3 receptor (Homo sapiens) (P11473 whole entry, looked up): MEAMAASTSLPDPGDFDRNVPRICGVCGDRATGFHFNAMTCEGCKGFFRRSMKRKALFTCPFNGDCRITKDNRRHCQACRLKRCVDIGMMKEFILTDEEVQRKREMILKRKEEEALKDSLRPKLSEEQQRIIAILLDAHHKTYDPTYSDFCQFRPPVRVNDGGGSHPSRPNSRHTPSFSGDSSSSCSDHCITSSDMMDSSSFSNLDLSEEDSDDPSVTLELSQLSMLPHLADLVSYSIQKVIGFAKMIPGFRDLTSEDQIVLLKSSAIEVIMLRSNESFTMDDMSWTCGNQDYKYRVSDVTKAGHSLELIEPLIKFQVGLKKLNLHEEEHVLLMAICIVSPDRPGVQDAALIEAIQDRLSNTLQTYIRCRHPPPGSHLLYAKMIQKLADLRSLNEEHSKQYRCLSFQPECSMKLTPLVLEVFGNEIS
Method in brief: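 VDR-UAS-bla HEK293T cells (2000/well, 2% charcoal-stripped FBS) were treated with titrated compounds plus 1-alpha,25-dihydroxyvitamin D3 (50 nM or 3 nM final) for 16 h at 37 C. CCF4 beta-lactamase fluorescence was read; Hill fits gave IC50.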

[13] = biological target: Retinoic acid receptor RXR-alpha (Homo sapiens) (UniProt P19793); assay: qHTS assay for small molecule agonists of retinoid X receptor alpha signaling (AID 588544; calls by dose curve;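 note: 0% = DMSO basal wells and 100% = reference agonist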); conditions: HEK293T RXRa-UAS-bla, beta-lactamase reporter, 18 h; series mostly up to 76.7 µM
Sequence of Retinoic acid receptor RXR-alpha (Homo sapiens) (P19793 whole entry, looked up): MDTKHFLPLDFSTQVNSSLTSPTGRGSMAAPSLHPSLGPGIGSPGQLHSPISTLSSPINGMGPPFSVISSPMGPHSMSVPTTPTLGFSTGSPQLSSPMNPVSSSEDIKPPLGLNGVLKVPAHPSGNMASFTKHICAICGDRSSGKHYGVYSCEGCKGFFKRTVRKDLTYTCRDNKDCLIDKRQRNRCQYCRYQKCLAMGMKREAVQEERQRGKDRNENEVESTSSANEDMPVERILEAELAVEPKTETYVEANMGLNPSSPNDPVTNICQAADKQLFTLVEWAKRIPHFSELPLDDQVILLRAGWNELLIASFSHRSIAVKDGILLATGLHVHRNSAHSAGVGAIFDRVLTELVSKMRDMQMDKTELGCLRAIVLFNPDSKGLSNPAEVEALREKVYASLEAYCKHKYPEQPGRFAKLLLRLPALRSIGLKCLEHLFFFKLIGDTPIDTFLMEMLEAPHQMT

[14] = biological target: Thyroid hormone receptor beta (Homo sapiens) (UniProt P10828); assay: qHTS assay for small molecule agonists of thyroid hormone receptor beta signaling (AID 588545; calls by dose curve); conditions: TR-UAS-bla GripTite HEK 293, beta-lactamase ratio, agonist mode, 18 h; series mostly up to 76.7 µM
Sequence of Thyroid hormone receptor beta (Homo sapiens) (P10828 whole entry, looked up): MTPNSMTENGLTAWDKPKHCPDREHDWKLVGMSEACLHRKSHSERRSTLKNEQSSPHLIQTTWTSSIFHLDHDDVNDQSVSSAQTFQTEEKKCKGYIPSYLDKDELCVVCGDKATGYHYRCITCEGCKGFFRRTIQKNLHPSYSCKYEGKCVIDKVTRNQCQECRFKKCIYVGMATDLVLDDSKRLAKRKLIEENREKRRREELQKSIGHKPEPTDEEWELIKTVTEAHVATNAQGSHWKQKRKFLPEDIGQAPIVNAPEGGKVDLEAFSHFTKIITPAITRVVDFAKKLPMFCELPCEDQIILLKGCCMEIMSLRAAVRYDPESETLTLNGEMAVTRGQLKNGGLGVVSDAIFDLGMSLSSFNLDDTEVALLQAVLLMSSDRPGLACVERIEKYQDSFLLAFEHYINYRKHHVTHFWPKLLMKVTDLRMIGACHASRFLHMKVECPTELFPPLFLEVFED
Method in brief: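 Agonist activity was read as beta-lactamase CCF4 fluorescence (405 ex, 460/530 em), scaled between DMSO (0%) and 10 nM T3 (100%), then Hill-fitted for EC50 and efficacy. HEK 293 TR-UAS-bla cells in 2% charcoal/dextran FBS medium were exposed 18 h at 37 C.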

[15] = biological target: Thyroid hormone receptor beta (Homo sapiens) (UniProt P10828); assay: qHTS assay for small molecule antagonists of thyroid hormone receptor beta signaling (AID 588547; active = well fitted inhibition curve with a large enough effect in the signal ratio, with a control signal flat, not every such curve was filed as active; the % refers to the signal ratio;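 note: cells stimulated with 0.4 nM T3 agonist during compound exposure; % is set by controls: 0 for no effect and ±100 for the full control effect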); conditions: TR-UAS-bla HEK293, beta-lactamase ratio, antagonist mode, 18 h
Method in brief: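 TR-UAS-bla GripTite HEK293 cells in 2% charcoal/dextran FBS medium were preincubated 4 h at 37 C, given compound (0.59 nM to 92 uM) plus 0.4 nM T3 (final) for 18 h, then CCF4 for 2 h at RT; Hill fit gave IC50.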

[16] = biological target: Nuclear receptor subfamily 1 group I member 2 (Rattus norvegicus) (UniProt Q9R1A7); assay: qHTS assay for small molecule activators of the rat pregnane X receptor (rPXR) signaling pathway (AID 651751; call rule not given here; note: 0% is about no effect); conditions: rPXR reporter cells, luciferase (One-Glo), 24 h
Sequence of Nuclear receptor subfamily 1 group I member 2 (Rattus norvegicus) (Q9R1A7 whole entry, looked up): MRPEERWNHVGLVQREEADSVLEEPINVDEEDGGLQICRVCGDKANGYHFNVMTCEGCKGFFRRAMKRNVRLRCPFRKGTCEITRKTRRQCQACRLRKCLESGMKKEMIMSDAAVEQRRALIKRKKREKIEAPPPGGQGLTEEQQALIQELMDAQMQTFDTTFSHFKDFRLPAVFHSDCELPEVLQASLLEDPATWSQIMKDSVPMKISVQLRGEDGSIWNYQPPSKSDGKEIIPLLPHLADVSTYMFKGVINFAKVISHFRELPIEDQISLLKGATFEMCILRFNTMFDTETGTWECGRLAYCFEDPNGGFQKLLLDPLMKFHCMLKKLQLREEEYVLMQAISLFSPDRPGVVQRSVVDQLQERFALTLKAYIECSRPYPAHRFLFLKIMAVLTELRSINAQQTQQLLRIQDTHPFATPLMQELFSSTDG

[17] = qHTS assay for small molecule activators of the human pregnane X receptor (PXR) signaling pathway (AID 720659; call rule not given here; note: 0% is about no effect); conditions: DPX-2 HepG2 CYP3A4-luciferase, 24 h; series mostly up to 92.3 µM
[18] = Cell Viability - LYMP2-021 (AID 974); conditions: LYMP2-021 lymphoblastoid cells viability; series mostly up to 92.2 µM;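 note: compound exposure lasts 24 hours at 37 °C; % is set by controls: 0 for no effect and ±100 for the full control effect; nearly all actives have a fitted effect of over 55% in size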
Method in brief: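 ATP luminescence (CellTiter-Glo, 30 min RT) after 24 h compound exposure at 37 C; 2500 human lymphoblastoid cells/well, 5 h settle beforehand. Cytotoxicity = concentration-dependent ATP drop, AC50 by Hill fit.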

[19] = Cell Viability - LYMP2-006 (AID 978); conditions: LYMP2-006 lymphoblastoid cell viability, qHTS; series mostly up to 92.2 µM; note: % is set by controls: 0 for no effect and ±100 for the full control effect; nearly all actives have a fitted effect of over 60% in size
Method in brief: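 Potency values are Hill-fit AC50s for decreases in intracellular ATP (CellTiter-Glo luminescence). LYMP2-006 lymphoblastoid cells, 2500 per well, were exposed to compound in complete culture medium for 24 hr at 37 C.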

[20] = Cell Viability - MRC5 (AID 434; calls by dose curve;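 note: potency is the fitted concentration of half-maximal effect; cells exposed to compound for 40 hours at 37 °C; potency reflects cytotoxicity seen as loss of intracellular ATP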); conditions: MRC5 lung fibroblast viability, qHTS
Method in brief: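 Decrease in intracellular ATP, quantified by luciferase light output, reflects compound toxicity toward MRC5 cells exposed for 40 hr in complete culture medium. Concentration-response curves, scaled between DMSO and 100 uM tamoxifen, gave AC50 values.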

CC(C)OC(=O)Cc1ccccc1
inactive: Potency [1] > 92 µM | Potency [2] | Potency [3] | outcome [4] | Potency [5] | Potency [6] | Potency [7] | outcome [8] | Potency [9] | Potency [10] | Potency [11] | outcome [12] | outcome [13] | Potency [14] | activity change % (negative = inhibition) [15] -4.91% | max response [16] 1.04% | outcome [17]

N#CCc1ccccc1
inactive: Potency [1] > 92 µM | Potency [2] | Potency [3] | outcome [4] | Potency [5] | Potency [6] | Potency [7] | outcome [8] | Potency [9] | Potency [18] | Potency [10] | Potency [19] | Potency [11] | outcome [12] | outcome [13] | activity change % (negative = inhibition) [15] 23.1% | max response [16] 1.21% | outcome [17]

Nc1ccc([N+](=O)[O-])cc1[N+](=O)[O-]
inactive: Potency [1] > 92 µM | Potency [2] | Potency [3] | outcome [4] | Potency [5] | Potency [6] | Potency [7] | outcome [8] | Potency [9] | Potency [18] | Potency [10] | Potency [19] | Potency [11] | outcome [12] | outcome [13] | Potency [14] | activity change % (negative = inhibition) [15] 0.221% | outcome [17]

Cc1cc(Cl)ccc1O
inactive: Potency [20] > 92 µM | Potency [2] | Potency [3] | outcome [4] | Potency [5] | Potency [7] | outcome [8] | Potency [9] | Potency [10] | Potency [19] | Potency [11] | outcome [12] | outcome [13] | Potency [14] | activity change % (negative = inhibition) [15] -9.26% | max response [16] -0.864% | outcome [17]

Nc1ccc(-c2ccccc2)cc1
inactive: Potency [20] > 92 µM | Potency [3] | outcome [4] | Potency [5] | Potency [6] | Potency [7] | outcome [8] | Potency [9] | Potency [18] | Potency [10] | Potency [19] | Potency [11] | outcome [12] | outcome [13] | Potency [14] | activity change % (negative = inhibition) [15] -2.45% | outcome [17]

CCSC(=O)N1CCCCCC1
inactive: Potency [1] > 92 µM | Potency [20] > 92 µM | Potency [3] | Potency [5] | Potency [6] | Potency [7] | Potency [9] | Potency [18] | Potency [10] | Potency [19] | Potency [11] | outcome [12] | outcome [13] | Potency [14] | activity change % (negative = inhibition) [15] -3.1% and -10.9% | max response [16] -3.47% and 3.01% | outcome [17]

Cc1cc(-c2ccc(N)c(C)c2)ccc1N
inactive: Potency [20] > 92 µM | Potency [2] | Potency [3] | outcome [4] | Potency [5] | Potency [6] | Potency [7] | outcome [8] | Potency [9] | Potency [18] | Potency [19] | Potency [11] | outcome [12] | outcome [13] | Potency [14] | activity change % (negative = inhibition) [15] 4.51% and -14.4%
